Results on 27 compounds are retold here after PubChem BioAssay (Tox21).

The structures appear in SMILES notation. Results filed as inconclusive are left out. The source made the active and inactive calls. Calls follow the shape of the dose curve; as a rule, active = well fitted activation curve with a large enough effect in the repeat runs; inconclusive = weak or mixed curves; inactive = no such curve, though single readings can be large or run the other way.
% is scaled to controls: 0 for no effect and ±100 for the full control effect; potency is read from the fitted curve at half-maximal effect.

For this experiment, the target named is Nuclear receptor subfamily 1 group I member 2 (Rattus norvegicus) (UniProt Q9R1A7). The experiment can be described thus: Rat pregnane X receptor (rPXR) activation by small molecules, qHTS assay (AID 1346983). Also: nearly all actives have a fitted effect of over 20% in size. As to conditions: rPXR luciferase reporter cells, One-Glo luminescence, 24 h; max activation: active compounds read high. In a few lines: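 Cell-based rPXR activation assay: rPXR cells, 2,000 per well, rested 5hr at 37 C, then exposed to compounds in DMSO for 24 hr at 37 C. Luciferase activity read by One-Glo luminescence after 30 min at room temperature.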
Chain of Nuclear receptor subfamily 1 group I member 2 (Rattus norvegicus) (Q9R1A7 whole entry, looked up): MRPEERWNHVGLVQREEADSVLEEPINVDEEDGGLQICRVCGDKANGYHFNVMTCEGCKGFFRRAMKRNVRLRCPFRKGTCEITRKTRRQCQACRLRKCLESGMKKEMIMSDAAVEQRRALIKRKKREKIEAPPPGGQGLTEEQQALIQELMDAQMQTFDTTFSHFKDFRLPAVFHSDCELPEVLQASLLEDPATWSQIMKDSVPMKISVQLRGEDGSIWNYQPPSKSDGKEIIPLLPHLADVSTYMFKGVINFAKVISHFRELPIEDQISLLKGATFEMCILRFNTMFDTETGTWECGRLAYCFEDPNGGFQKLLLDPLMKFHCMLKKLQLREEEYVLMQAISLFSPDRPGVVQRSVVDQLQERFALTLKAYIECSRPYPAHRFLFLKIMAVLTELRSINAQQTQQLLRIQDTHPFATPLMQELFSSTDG
Background: Quantitative high-throughput screening tests each substance at several concentrations.
For `O=C(O)c1nc(=O)[nH]c(=O)[nH]1`, the max activation is -2.15% (inactive). On the same count and under the same terms, the same measure for `CC(=O)N=c1sc(S(N)(=O)=O)nn1C`: -1.62% (inactive); for `C[N@+]12CCCC[C@@H]1CCC(=C(c1cccs1)c1cccs1)C2`: -3.7% (inactive). As for `CC[C@@]1(O)C[C@H](O[C@H]2C[C@H](N(C)C)[C@H](O[C@H]3C[C@H](O)[C@H](O[C@H]4CCC(=O)[C@H](C)O4)[C@H](C)O3)[C@H](C)O2)c2c(cc3c(c2O)C(=O)c2c(O)cccc2C3=O)[C@H]1C(=O)OC`, the max activation is -18.5% (inactive).

Take `C/C1=C2N=C(/C=C3N=C(/C(C)=C4\[N-][C@@](C)([C@@H]5N=C1[C@](C)(CCC(=O)NCC(C)OP(=O)(O)O[C@H]1[C@@H](O)[C@@H](n6cnc7cc(C)c(C)cc76)O[C@@H]1CO)[C@H]5CC(N)=O)[C@@](C)(CC(N)=O)[C@@H]4CCC(N)=O)[C@@](C)(CC(N)=O)[C@@H]\3CCC(N)=O)C(C)(C)[C@@H]/2CCC(N)=O.CC(=O)O.[Co]` (some centres not stated): the max activation was -15.5% (inactive). Same read-out and setting: the same measure for `CC1(C)S[C@@H]2[C@H](NC(=O)C(C(=O)O)c3ccsc3)C(=O)N2[C@H]1C(=O)O` (some centres not stated): -6.29% (inactive).

For the compound `CCCCC/C=C\CCC(=O)N[C@H]1[C@H](Oc2c3cc4cc2Oc2ccc(cc2Cl)[C@@H](O[C@@H]2O[C@H](CO)[C@@H](O)[C@H](O)[C@H]2NC(C)=O)[C@@H]2NC(=O)[C@H](NC(=O)[C@@H]4NC(=O)[C@H]4NC(=O)[C@@H](Cc5ccc(c(Cl)c5)O3)NC(=O)[C@H](N)c3ccc(O)c(c3)Oc3cc(O)cc4c3)c3ccc(O)c(c3)-c3c(O[C@H]4O[C@H](CO)[C@@H](O)[C@H](O)[C@@H]4O)cc(O)cc3[C@@H](C(=O)O)NC2=O)O[C@H](CO)[C@@H](O)[C@@H]1O`, the max activation was 0.769% (inactive). The same measure, in the same setting: the same measure for `O=C(O)C1=C(CSc2nnnn2CS(=O)(=O)O)CS[C@@H]2[C@H](NC(=O)[C@H](O)c3ccccc3)C(=O)N12`: -0.182% (inactive).

For the compound `CCOc1ccc(N=Nc2ccc(N)cc2N)cc1`, the Potency was 3.16 µM (active).

Turning to `O=C(O)[C@H]1/C(=C/CO)O[C@@H]2CC(=O)N21`, the max activation is -2.31% (inactive). On to `CNCC(O)c1ccc(OC(=O)C(C)(C)C)c(OC(=O)C(C)(C)C)c1` (configuration not stated), for which the max activation is 0.121% (inactive). For the compound `COc1cc(-c2ccc(-[n+]3nc(-c4ccccc4)nn3-c3ccc([N+](=O)[O-])cc3)c(OC)c2)ccc1-[n+]1nc(-c2ccccc2)nn1-c1ccc([N+](=O)[O-])cc1`, the max activation was -16% (inactive).

As to `CCOC(=O)O[C@]1(C(=O)COC(=O)CC)CC[C@H]2[C@@H]3CCC4=CC(=O)C=C[C@]4(C)[C@H]3[C@@H](O)C[C@@]21C`, the max activation was 13.1% (inactive).

Take `CC[C@H](C)[C@@H]1NC(=O)[C@H](Cc2ccc(O)cc2)NC(=O)[C@@H](N)CSSC[C@@H](C(=O)N2CCC[C@H]2C(=O)N[C@@H](CC(C)C)C(=O)NCC(N)=O)NC(=O)[C@H](CC(N)=O)NC(=O)[C@H](CCC(N)=O)NC1=O`: the max activation is 0.0402% (inactive). `NS(=O)(=O)c1cc2c(cc1Cl)NC(Cc1ccccc1)NS2(=O)=O` (configuration not stated): the max activation is -1.36% (inactive). Turning to `C[N+]1(C)[C@@H]2CC(OC(=O)C(O)(c3cccs3)c3cccs3)C[C@H]1[C@@H]1O[C@@H]12` (some centres not stated), the max activation was -1.38% (inactive). With `CC(C)[C@@H]1CC[C@@H](C)C[C@H]1OC(=O)c1ccccc1O`, the max activation is -0.772% (inactive). On the same count and under the same terms, the same measure for `CC(C)[C@@H](N)C(=O)O`: 2.42% (inactive); for `CC(C)(C)CC(C)(C)c1cc(Cc2cc(C(C)(C)CC(C)(C)C)cc(-n3nc4ccccc4n3)c2O)c(O)c(-n2nc3ccccc3n2)c1`: -3.34% (inactive); for `COc1ccc(C[C@H](C)NC[C@@H](O)c2ccc(O)c(NC=O)c2)cc1`: -1.02% (inactive). The same measure, in the same setting: then `CCCCCCCCCCCCCCCC(=O)OCC(COC(=O)CCCCCCCCCCCCCCC)OC(=O)CCCCCCCCCCCCCCC`, with -0.974% (inactive); and `CCOC(=O)[C@H](CS)NCCN[C@@H](CS)C(=O)OCC`, with -0.64% (inactive). Same read-out and setting: then `CCN(CC)CCOCCOC(=O)C(CC)(CC)c1ccccc1`, with 2.25% (inactive). Regarding `CC(=O)N(CC(C)C(=O)O)c1c(I)cc(I)c(N)c1I` (configuration not stated), the max activation is -1.91% (inactive).

Take `O=C(O)c1ccc(NC(=O)[C@H](Cc2ccc(O)cc2)NC(=O)c2ccccc2)cc1`: the max activation was 0.18% (inactive).

Regarding `Clc1cc(Cl)c(OCC#CI)cc1Cl`, the max activation is -1.32% (inactive).

In the case of `CC(=O)Nc1ccc(OC(=O)c2ccccc2O)cc1`, the max activation is -2.95% (inactive).
